The values below come from paper PMC11062922 (Nature Chemical Biology, 2023).

What all share (design): species or system human, MV4-11 + K-562 + COLO205 + SK-N-BE2 + OVCAR-8
The test system of test [1] is MAP4K2. The note with it: read-out: apparent Kd, n = 1.
Test [2] deals with PIP4K2C. The settings on record: read-out: apparent Kd, n = 1.
Test [3] relates to STK4. The settings on record: read-out: apparent Kd; compound concentrations:100 nM and 1000 nM (sheet 'Samples'); n = 1.
Test [4] relates to VDAC3. The settings on record: read-out: apparent Kd, n = 1.
Test [5] has as its system MELK. The settings on record: read-out: apparent Kd, n = 1.
Test [6] has as its system CDK6. The note with it: read-out: apparent Kd, n = 1.
Test [7] has as its system CSNK1G1. The settings on record: read-out: apparent Kd, compound concentrations: 100 nM and 1000 nM (sheet 'Samples'), n = 1.
In test [8] the test system is ILK. The settings on record: read-out: apparent Kd; compound concentrations: 100 nM and 1000 nM (sheet 'Samples'), CATDS: 4.6551408852927599E-2; n = 1.
In test [9] the test system is STRADA. The note with it: read-out: apparent Kd, compound concentrations: 100 nM and 1000 nM (sheet 'Samples'), n = 1.
Test [10] deals with ERN2. The note with it: read-out: apparent Kd, compound concentrations: 100 nM and 1000 nM (sheet 'Samples'), n = 1.
For test [11], the system named is PIK3C3. The settings on record: read-out: apparent Kd, n = 1.
In test [12] the test system is BRAF. The note with it: read-out: apparent Kd, compound concentrations: 100 nM and 1000 nM (sheet 'Samples'), n = 1.
Test [13] has as its system MAP3K11. The settings on record: read-out: apparent Kd, compound concentrations: 100 nM and 1000 nM (sheet 'Samples'), n = 1.
The subject of test [14] is PRKAA1. The settings on record: read-out: apparent Kd, n = 1.
Test [15] relates to PRKAA2. The note with it: read-out: apparent Kd, n = 1.
The test system of test [16] is PRKAG2. The settings on record: read-out: apparent Kd, compound concentrations: 100 nM and 1000 nM (sheet 'Samples'), n = 1.
Test [17] relates to PIK3C2A. The settings on record: read-out: apparent Kd, compound concentrations: 100 nM and 1000 nM (sheet 'Samples'), n = 1.
Test [18] concerns CSNK1E. The note with it: read-out: apparent Kd; compound concentrations:100 nM and 1000 nM (sheet 'Samples'); n = 1.
The mark [19] stands for this setting: compound concentrations:100 nM and 1000 nM (sheet 'Samples').

Like-named read-outs stand apart in the source and are kept apart here.

Turning to `CS(=O)(=O)Cc1ccc(Nc2nccc(-c3c(-c4cccc(NC(=O)C5CCCCC5)c4)nn4ncccc34)n2)cc1` [GSK350559A], the potency estimated from few doses in test [1] (setting [19]) is 1890 nM; in test [2] (setting [19]) it was 136 nM; in test [3], 1770 nM; in [4] (setting [19]) it was 2030 nM.
As to `CC(C)c1cc(-c2ccc3c(N)n[nH]c3c2)nc(N)n1` [GSK2250882A], the potency estimated from few doses in test [5] (setting [19]) is 1300 nM.
Take `COc1ccc(Nc2nccc(N3CCC(NC(=O)Nc4ccc5c(c4)OCO5)C3)n2)cc1` (centres unmarked) [GSK1379745A]: the potency estimated from few doses is 1680 nM in test [6] (compound concentrations: 100 nM and 1000 nM (sheet 'Samples'), CATDS: 3.7997833467257401E-2); 1600 nM in test [7] (CATDS: 3.8833809861808503E-2); 1110 nM in test [8]; 2210 nM in test [9] (CATDS: 3.4015058114393301E-2).
As for `O=C1N=C(NCCc2cccc(F)c2)S/C1=C\c1ccc2ncccc2c1` [RO4508344-000], in test [10] (CATDS: 7.9069869208326996E-2), the potency estimated from few doses was 1660 nM.
As for `CCn1cc(-c2ccnc3[nH]c(-c4cccc(CN(C)C)c4)cc23)c(-c2ccc(NC(=O)N(C)C)cc2)n1` [GSK1070916], in test [11] (setting [19]), the potency estimated from few doses was 1500 nM.
Take `CC(C)c1nc(-c2cccc(NS(=O)(=O)c3ccccc3)c2)c(-c2ccnc(Nc3ccc4c(c3)CN(C)CC4)n2)s1` [GSK1649598A]: the potency estimated from few doses in test [12] (CATDS: 1.66184718911398E-2) was 621 nM; in test [10] (CATDS: 3.39417380215319E-2) it was 124 nM.
For `O=C1N=C(NCc2cccs2)SC1Cc1ccc2ncccc2c1` (centres unmarked) [RO4629078-000], the potency estimated from few doses in test [13] (CATDS: 8.9937609356747009E-3) was 890 nM; in test [5] (compound concentrations: 100 nM and 1000 nM (sheet 'Samples'), CATDS: 7.0296492391178304E-3) it was 2190 nM; in [2] (compound concentrations: 100 nM and 1000 nM (sheet 'Samples'), CATDS: 1.8402634239812199E-2), 201 nM; in test [14] (compound concentrations: 100 nM and 1000 nM (sheet 'Samples'), CATDS: 1.35837809267181E-2) it was 343 nM; in test [15] (compound concentrations: 100 nM and 1000 nM (sheet 'Samples'), CATDS: 1.00285824398185E-2), 665 nM; in test [16] (CATDS: 1.6046460203227E-2) it was 253 nM.
As for `Cl.Cl.Cl.c1ccc(Oc2ccc(Nc3ccnc4cc(-c5ccc(CN6CCNCC6)o5)ccc34)cc2)nc1.c1ccc(Oc2ccc(Nc3ccnc4cc(-c5ccc(CN6CCNCC6)o5)ccc34)cc2)nc1` [GW567142A], the potency estimated from few doses was 2080 nM in test [17] (CATDS: 1.69384830257906E-2); 1830 nM in test [4] (compound concentrations: 100 nM and 1000 nM (sheet 'Samples'), CATDS: 1.74915256837203E-2).
In the case of `COc1ccc(CNC(=O)NC2CCN(c3ccnc(Nc4cc(OC)c(OC)c(OC)c4)n3)C2)cc1` (centres unmarked) [GSK1379748A], the potency estimated from few doses in test [2] (compound concentrations: 100 nM and 1000 nM (sheet 'Samples'), CATDS: 0.31006537475482299) was 2120 nM.
With `CS(=O)(=O)CCNCc1ccc(-c2ccc3ncnc(Nc4ccc(OCc5cccc(F)c5)c(C(F)(F)F)c4)c3c2)o1` [GW576484X], the potency estimated from few doses is 1620 nM in test [7] (CATDS: 5.4638885824274799E-2), 1740 nM in test [17] (CATDS: 5.2836581053762099E-2) and 1740 nM in test [9] (CATDS: 5.2854601863181902E-2).
With `Cc1cccc(Nc2nc(NCCN)ncc2C(N)=O)c1` [GSK1292139B], the potency estimated from few doses in [1] (compound concentrations: 100 nM and 1000 nM (sheet 'Samples'), CATDS: 7.8363425236556997E-2) is 1110 nM.
`CCc1nc(-c2cccc(N(C)S(=O)(=O)c3ccccc3)c2)c(-c2ccnc(Nc3ccc(N4CCN(C(C)=O)CC4)nc3)n2)s1` [GSK1645895A]: the potency estimated from few doses in [11] (compound concentrations: 100 nM and 1000 nM (sheet 'Samples'), CATDS: 0.15936807020930999) is 1340 nM.
For the compound `CN1C(=O)c2ccccc2N(C)c2nc(Nc3cnn(C4CCNCC4)c3)ncc21` [XMD-17-51], the potency estimated from few doses in [14] (compound concentrations: 100 nM and 1000 nM (sheet 'Samples'), CATDS: 1.61806798261299E-2) is 911 nM; in test [16] (CATDS: 1.7077716006994301E-2) it was 750 nM.
As to `COc1cc(/C=N/Nc2ncnc3[nH]ncc23)ccc1O` [GW578748X], the potency estimated from few doses in test [5] (setting [19]) was 2390 nM.
With `COc1cc2ncn(-c3cc(OCCCc4ccccc4)c(C(N)=O)s3)c2cc1OC` [GSK205189A], the potency estimated from few doses in test [14] (setting [19]) is 1020 nM.
With `CN(C)Cc1ccc(-c2ccc3c(Nc4ccc(Oc5ccccn5)cc4)ccnc3c2)o1` [GW567148X], in test [14] (compound concentrations: 100 nM and 1000 nM (sheet 'Samples'), CATDS: 1.81087827293436E-2), the potency estimated from few doses is 1380 nM.
Turning to `CC(=O)N1CCN(c2ccc(Nc3nccc(-c4sc(C(C)C)nc4-c4cccc(NS(=O)(=O)c5ccccc5)c4)n3)cn2)CC1` [GSK1645872A], the potency estimated from few doses in test [12] (CATDS: 3.03150696001999E-2) is 721 nM.
Consider `Cn1cc(-c2cnc(N)c3c(-c4ccc5c(c4)CCN5C(=O)Cc4ccccc4)csc23)cn1` [GSK2593074A], for which the potency estimated from few doses in [3] is 1130 nM.
For the compound `CC(C)c1nc(-c2cccc(NS(=O)(=O)c3c(F)cccc3F)c2F)c(-c2ccnc(Nc3ccc(N4CCOCC4)nc3)n2)s1` [GSK2008607A], the potency estimated from few doses in [12] (CATDS: 1.89965490605935E-2) is 1670 nM; in test [10] (CATDS: 2.27822446193667E-2), 926 nM; in test [13] (CATDS: 3.6955578451965801E-2), 316 nM; in test [15] (compound concentrations: 100 nM and 1000 nM (sheet 'Samples'), CATDS: 2.0597012246937899E-2), 1250 nM.
Consider `Cl.Cn1c(=O)c(Cc2ccc(F)cc2F)cc2cnc(NC3CCOCC3)nc21` [RO3308757-001], for which the potency estimated from few doses was 706 nM in [14] (setting [19]) and 1190 nM in test [15] (setting [19]).
On to `CNc1nccc(-c2c(-c3ccc(F)cc3)ncn2C2CCN(C)CC2)n1` [SB-222903], for which the potency estimated from few doses in test [18] was 41.6 nM.
Consider `CC(C)c1nc(-c2cccc(NS(=O)(=O)c3c(F)cccc3F)c2)c(-c2ccnc(Nc3ccc(N4CCOCC4)nc3)n2)s1.Cl` [GSK1723980B], for which the results for the potency estimated from few doses in test [12] (CATDS: 2.6842704761094599E-2) and in test [13] (CATDS: 1.8312802074437001E-2) were 243 nM and 662 nM, respectively.
As to `N#Cc1cccc(Nc2nccc(-c3cnn4ncccc34)n2)c1` [GW778894X], the potency estimated from few doses in test [6] (setting [19]) was 1970 nM; in test [18] it was 314 nM; in test [11] (setting [19]) it was 994 nM; in [2] (setting [19]), 113 nM.
